The whole screen tested about 69,000 compounds, of which about 8,600 (12%) showed an effect of 50% or more. The sample as a whole holds a higher share of strong results than the screen did.

This experiment concerns Plasmodium berghei. The experiment can be described thus: Screen against P. berghei liver stage (PbLuc), transformed with Luciferase, at 10uM. The settings on record: tested at 10 uM. The class given is functional, HepG2.
Regarding `CCc1cc(NCCCOC2CCN(C)CC2)ncn1`, the INHIBITION is 25.5%.

Turning to `O=C(C1CCCC1)N1CCC2(CC1)COCCN2CC1CC1`, the INHIBITION is reported as 39.1%.

For the molecule `CCc1nnc(CS(=O)(=O)c2ccc(C)cc2)n1C`, the INHIBITION was 35.1%.

`CCC(=O)N1CCC(c2ncncc2C)CC1`: the INHIBITION turned out to be 21.1%.

On to `CCC(CC)C(=O)NCc1c(C)nn(C)c1N1CCCN(C)CC1`, for which the INHIBITION was found to be 24.6%.

Consider `COc1cc(C)ccc1OCCC(=O)N1CCC(C(N)=O)C1` (stereo not drawn), for which the INHIBITION stood at -24.9%.

In the case of `COCCN(C)c1ccc(NCc2cscn2)nc1`, the INHIBITION is on record as 75.1%.

Consider `CC(C)Nc1ncnc2c1CCN(c1cc(C(F)(F)F)ncn1)CC2`, for which the INHIBITION amounted to 60.3%.

In the case of `c1ccc(CN2CCc3ncnc(-c4ccncc4)c3CC2)nc1`, the INHIBITION worked out at 46.2%.

On to `CC(C)(C)Cc1noc2ncc(C(=O)N3CCSCC3)cc12`, for which the INHIBITION stood at 37.7%.

As to `CCOc1ccc(-n2nnc(C(=O)O)c2-c2ccccn2)cc1`, the INHIBITION was -31.6%.

Consider `CC1c2ncc(CNC(=O)C3CC3)n2CCN1Cc1ccncc1` (stereo not drawn), for which the INHIBITION worked out at 6.55%.

Consider `c1csc(CN2CCC3(CCCN(c4nncs4)C3)C2)n1` (stereo not drawn), for which the INHIBITION was -79.8%.

`Cc1nn(CC(=O)N2CCC3(CN(C)C(=O)O3)C2)c(=O)c2ccccc12` (stereo not drawn): the INHIBITION was 15.4%.

In the case of `CCOCC1CN(C(=O)COc2ccccc2C)Cc2ncn(C)c21` (stereo not drawn), the INHIBITION is given as 24.6%.

Turning to `O=C(c1cn[nH]c1)N1CCC2(CCCN(Cc3ccc(F)c(F)c3)C2)C1` (stereo not drawn), the INHIBITION amounted to 25.8%.

In the case of `COCCC(=O)N1C[C@@H](c2ccccc2F)[C@@]2(CCCC(=O)N2)C1`, the INHIBITION is listed as 29.5%.

On to `CCn1nc(C)c2nc(C(C)C)nc(NC)c21`, for which the INHIBITION is given as 16.8%.

Regarding `CN(CC(=O)NC(C)(C)C)C(=O)C1CC(c2cccc(F)c2)=NO1` (stereo not drawn), the INHIBITION is -29.1%.

With `CCn1cc(CN2C[C@@H]3CCCN3C[C@@H]2CCSC)c(C)n1`, the INHIBITION came to 46.1%.

For the molecule `CS(=O)(=O)c1ccc(C(=O)N2CCCC(n3ccnc3)C2)cc1` (stereo not drawn), the INHIBITION was -9.76%.

Turning to `Cc1nc(COC[C@@H]2CCC[C@@]23CN(C)CCO3)cs1`, the INHIBITION stood at 48.6%.

`Cc1noc(C)c1CN1CCN(C(C)c2nc(C3CC3)no2)CC1` (stereo not drawn): the INHIBITION is recorded as 59%.

For `CCc1ocnc1C(=O)N1CCC2(CCCN(CC(C)(C)C)C2=O)C1` (stereo not drawn), the INHIBITION was 32.2%.

Regarding `Cc1ccc(=O)n(CC2(O)CCN(Cc3cc(C)c(O)c(C)c3)CC2)n1`, the INHIBITION turned out to be 42.1%.

Regarding `Cc1ccc(N2CC[C@H]3OCC[C@@]3(C(=O)N3CCCO3)C2)nn1`, the INHIBITION is recorded as 25.3%.

For `COc1cccc(C(=O)NC(CC(=O)O)c2cccs2)c1OC` (stereo not drawn), the INHIBITION is -7.31%.

With `Cc1noc(-c2ccc(Oc3cccc(CN4CCCC4)c3F)nc2)n1`, the INHIBITION is on record as 35%.

For `CCS(=O)(=O)N1CCOC2(CCCN(c3ccc(C)nn3)C2)C1` (stereo not drawn), the INHIBITION is on record as 5.65%.

As for `CN(C(=O)C(c1c(F)cccc1Cl)N(C)C)c1nccs1` (stereo not drawn), the INHIBITION was found to be 66.5%.

Consider `CCn1cc(NC(=O)C2CCN(Cc3nc(C)c(C)s3)CC2)cn1`, for which the INHIBITION amounted to 55.6%.

In the case of `OC1(CNCCN2CCCc3ccccc32)CCNC1` (stereo not drawn), the INHIBITION worked out at 9.55%.

As to `CCN(Cc1ccc(F)cc1Cl)C1CCS(=O)(=O)C1` (stereo not drawn), the INHIBITION worked out at 21.6%.

As to `C[C@H]1C[C@@H]2CCN(C(=O)c3ccccn3)C[C@H]2O1`, the INHIBITION was determined as -0.813%.

On to `CCc1nnc(CN(C)Cc2cccc(C(=O)Nc3nccs3)c2)o1`, for which the INHIBITION was 70.9%.

For `COCCN1CCO[C@H]2CN(Cc3cc[nH]n3)C[C@H]21`, the INHIBITION is recorded as 40.3%.

For the molecule `CCOC(=O)C(C)Nc1ccc(CCN2CCOCC2)cc1` (stereo not drawn), the INHIBITION is -30.1%.

As for `CN(C)CC1[C@H]2CN(C(=O)c3cc(=O)[nH]c4ccc(F)cc34)C[C@@H]12` (stereo partly drawn), the INHIBITION came out at 43%.

Consider `COc1ncccc1CNC(=O)Nc1cccnc1N1CCCC1`, for which the INHIBITION was 43.3%.

Turning to `CN1CCN([C@@H]2CN(C(=O)c3cc4ccc(F)cc4[nH]3)C[C@H]2O)CC1`, the INHIBITION worked out at 36%.

As to `CN(C)c1nc2c(c(N(C)C)n1)CCN(C(=O)CN1CCC(O)CC1)C2`, the INHIBITION is recorded as 56.1%.

With `Cc1occc1C(=O)N1Cc2nccn2CC(CN(C)C)C1` (stereo not drawn), the INHIBITION was 44.8%.

With `CC(=O)N1CCCN(CC(C)(O)c2cccc(C(F)(F)F)c2)CC1` (stereo not drawn), the INHIBITION was found to be 64.5%.

In the case of `CC1CCCN(C(=O)c2occc2COc2cccc(C#N)c2)C1` (stereo not drawn), the INHIBITION came to 35.1%.

As to `CCC(C)c1noc(C2CCN(C(=O)Cn3nc(C)cc3C)CC2)n1` (stereo not drawn), the INHIBITION was 40.8%.

Turning to `CCOc1ccc(C(=O)NCCCNc2ncccn2)cc1`, the INHIBITION is 41.5%.

`Cc1cn2c(n1)CCC(NC(=O)CCC(F)(F)F)C2` (stereo not drawn): the INHIBITION is recorded as 54.9%.

Consider `COc1cccc(S(=O)(=O)NC(=O)CCC2CCCO2)c1` (stereo not drawn), for which the INHIBITION is recorded as -9.76%.

`CCN1CCC(NC(=O)CN2CCCC2Cn2nc(C)nc2C)CC1` (stereo not drawn): the INHIBITION was 31.2%.

Regarding `CN1CCOC(CN(C(=O)CC2CCCC2)c2nccs2)C1` (stereo not drawn), the INHIBITION is recorded as 55.5%.

In the case of `Cc1nn(C)c(Cl)c1C1CCCN1Cc1ccc(C(N)=O)cc1` (stereo not drawn), the INHIBITION stood at -1.14%.

On to `Cc1nc(CNC2CCN(Cc3ccccc3)C2)sc1C` (stereo not drawn), for which the INHIBITION came out at 47.9%.

`O=C(c1ccc(Cl)cc1)N1CCC2(C1)C(=O)Nc1ccccc12` (stereo not drawn): the INHIBITION is -18.8%.

These data come from ChEMBL document CHEMBL4513216, “Probing the Open Global Health Chemical Diversity Library for Multistage-Active Starting Points for Next-Generation Antimalarials” (ACS Infect Dis, 2020).
